Giardia FBPA inh: qHTS Assay for Inhibitors of Fructose-1,6-bisphosphate Aldolase from Giardia Lamblia. A8B2U2. purified Giardia FBPA. Potency, µM (series often up to 59.6 µM), actives largely listed as inhibitors. 0.71% of 290,000 active. AID 2451, 2010; also: nearly all actives have a fitted effect of over 55% in size
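40 nM FBPA preincubated 10 min at RT with compound (up to 57.5 uM final), then substrate plus GAPDH/TPI/NAD/arsenate coupling and diaphorase/resazurin added. Fluorescence read after 20 min at RT, 525/598 nm.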
CHX counter: Cycloheximide Counterscreen for Small Molecule Inhibitors of Shiga Toxin; max response, %; 12% of 300,000 active; cell reporter, cycloheximide protein synthesis inhibition counterscreen; AID 2314, 2010; in the data active = max response mostly above about 13%, no sharp cut-off; inactive = mostly below about 14%; also: read at 38.3 µM for the half of the compounds with a filed dose
Tb PYK inh: qHTS of Trypanosoma Brucei Inhibitors. TbPYK enzyme, Kinase-Glo Plus ATP luminescence, 45 min. Potency, µM (top dose mostly 76.8 µM), most hits filed as inhibitors. 0.12% of 410,000 active. AID 624173, 2012; also: nearly all actives have a fitted effect of over 50% in size
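Quantitative HTS: titrated library compounds versus trypanosomal pyruvate kinase in TEA buffer (pH 7.2) containing KCl, MgCl2, BSA and Tween-20. Reactions were initiated with ADP, 130 uM final. Kinase-Glo Plus luminescence was read after 45 min at RT.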
Shiga inhibitor: A qHTS for Small Molecule Inhibitors of Shiga Toxin. Vero cells, Shiga toxin protein synthesis inhibition reporter. inhibition, % at 38.7 µM. 9.2% of 290,000 active. AID 2315, 2010; in the data active = inhibition mostly above about 28%, no sharp cut-off; inactive = mostly below about 43%
RE007 growth inh: qHTS Assay for Inhibitors of the HIV-1 protein Vpr. S. pombe RE007 Vpr strain, BacTiter-Glo ATP luminescence, 24 h. Potency, µM (highest dose often 92.2 µM), most hits filed as inhibitors. 0.21% of 360,000 active. AID 651644, 2012; active = well fitted falling curve with a large enough effect; inconclusive = small, poorly fitted or top-dose-only effect; inactive = no such curve, though single readings can be large or run the other way; also: nearly all actives have a fitted effect of over 50% in size
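Fission yeast RE007 carrying one integrated HIV-1 vpr copy, seeded at OD 0.01 in PMG+AL medium with 23 nL pinned compound. Grown 24 h at 30 degrees; viability read by BacTiter-Glo luminescence after 5 min.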
LmPK inh: qHTS Assay for Inhibitors of Leishmania Mexicana Pyruvate Kinase (LmPK). Q27686. purified LmPK, Kinase-Glo ATP luminescence, 1 h. Potency, µM (doses to about 57.5 µM), actives largely listed as inhibitors. 0.37% of 290,000 active
Target sequence (Q27686 whole entry, looked up): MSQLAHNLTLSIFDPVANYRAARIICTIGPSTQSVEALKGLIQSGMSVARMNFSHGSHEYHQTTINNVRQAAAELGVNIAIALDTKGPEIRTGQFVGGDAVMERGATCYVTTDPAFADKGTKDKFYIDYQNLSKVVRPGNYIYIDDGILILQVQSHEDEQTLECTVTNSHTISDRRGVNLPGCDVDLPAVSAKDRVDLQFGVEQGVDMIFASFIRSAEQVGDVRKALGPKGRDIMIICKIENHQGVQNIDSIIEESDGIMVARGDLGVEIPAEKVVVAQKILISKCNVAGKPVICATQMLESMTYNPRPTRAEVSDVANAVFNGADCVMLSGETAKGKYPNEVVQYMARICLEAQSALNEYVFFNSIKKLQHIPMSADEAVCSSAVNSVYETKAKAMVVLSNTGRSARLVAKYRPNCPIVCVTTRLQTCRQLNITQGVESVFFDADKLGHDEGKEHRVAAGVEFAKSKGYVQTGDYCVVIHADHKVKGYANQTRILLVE
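Kinase-Glo luminescence read after 1 h RT reaction of 0.1 nM LmPK with 0.5 mM PEP and 0.1 mM ADP. Activity scaled between uninhibited and enzyme-free controls.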
Hits are given with their value; . = inactive; ? = inconclusive; / = no result shown; ! = not active in a repeat; [ ] = remark or other dose. The sample as a whole holds a higher share of hits than the screen did. Unless noted, calls follow the shape of the dose curve; as a rule, active = well fitted curve in the direction sought with a large enough effect; inconclusive = small, poorly fitted or top-dose-only effect, or another doubt; inactive = no such curve, though single readings can be large; an effect the other way counts as inactive or inconclusive.

SMILES	Giardia FBPA inh	CHX counter	Tb PYK inh	Shiga inhibitor	RE007 growth inh	LmPK inh
Cc1ccc(C(=O)CCNc2ccc(Br)cc2)o1	.	26.8	.	61.9	.	.
Cc1ccc(NC(=O)Cc2cc(C(=O)O)c3ccccc3n2)c(C)c1	.	.	.	.	.	.
CC(=O)Nc1ccccc1C(=O)OCc1cccc(F)c1	.	26	.	.	.	.
CC(OC(=O)/C=C/c1ccc(Br)cc1)C(=O)N1CCOCC1 (stereo not drawn)	/	/	.	/	.	/
CCOC(=O)Cc1csc(NS(C)(=O)=O)n1	.	.	.	.	.	.
Fc1cccc2sc(Nc3nc4ccccc4s3)nc12	.	56	.	69	/	.
O=C1c2cccc3c(N4CCCCC4)ccc(c23)C(=O)N1CCO	.	42	.	.	.	.
Cc1nn(CC(=O)N(C)Cc2ccccc2)c(=O)c2cccn12	/	.	.	46.1	.	.
O=C(Nc1ccc2[nH]c3c(c2c1)CCCC3)c1ccco1	?	14	.	42	?	.
CCn1ccc2cc(S(=O)(=O)N3CCCN(C(=O)Nc4ccccc4F)CC3)ccc21	/	/	.	/	/	/
CCOc1ccc(C(=O)N[C@H](C(=O)Nc2ccc(S(=O)(=O)Nc3nccs3)cc2)C(C)C)cc1	/	/	.	/	.	/
CCOc1ccc(OCc2ccc(C(=O)NC(C)(C)C)o2)cc1	.	.	.	37	.	.
Cc1noc(C)c1S(=O)(=O)N(CC(=O)NCc1ccccc1Cl)c1ccc(C(C)C)cc1	/	/	.	/	/	/
Nc1ccccc1Nc1cc(-c2ccccc2)nn1-c1ccccc1	.	18	.	.	.	.
CC(C)Sc1nc2ccc(N3C(=O)C4CCCCC4C3=O)cc2s1 (stereo not drawn)	.	24	.	.	.	.
CC1=C(C(=O)Nc2cc(Cl)ccc2C)C2(CCCCC2)OC1=O	/	/	.	/	/	/
CCC1CC2CC3c4[nH]c5ccc(OC)cc5c4CCN(C2)C13 (stereo not drawn)	/	/	.	/	/	/
Cc1[nH]c2ccccc2c1SCC(=O)N1CCCc2ccccc21	.	.	.	.	.	.
N#Cc1c(-c2ccc(F)cc2)ccnc1N1CCOCC1	.	19	.	.	.	.
Cc1ccc(OCc2nnc(-c3ccc(Cl)cc3)o2)cc1	/	/	.	/	.	/
O=S(=O)(c1cccc(C(F)(F)F)c1)n1c(/C=C/c2ccccc2)nc2ccccc21	/	/	.	/	/	/
C=Cc1ccc(S(=O)(=O)O)cc1	.	.	.	.	/	/
O=C(O)c1ccc(-c2ccccn2)s1	.	45	.	29	.	.
N#Cc1cccc(-c2nnc(SCc3ccccc3C#N)o2)c1	.	46	.	89	.	.
Cc1cc(C)c2c(CN3CCCCCCC3)cc(=O)oc2c1	/	/	.	/	.	/
SMILES	Giardia FBPA inh	CHX counter	Tb PYK inh	Shiga inhibitor	RE007 growth inh	LmPK inh
Cc1ccc(Nc2c(-c3ccco3)nc3ccccn23)cc1	.	30	.	97	.	.
Cc1ccc(NC(=O)COc2ccc(C(=O)NCCc3ccccc3)cc2)cc1	/	/	.	/	.	/
Cc1cc(=O)n(-c2ccc3ccccc3n2)[nH]1	.	47	.	51	.	.
CCOC(=O)c1c(C)[nH]c(C(=O)COC(=O)CNC(=O)C2CCCCC2)c1C	.	34	.	146	.	.
Brc1ccc(-c2nnc3sc(CN4CCc5ccccc5C4)cn23)cc1	/	/	.	/	.	/
CC(=O)N/C(=C\c1ccccc1)C(=O)OCC(=O)NC1CCS(=O)(=O)C1 (stereo not drawn)	/	/	.	/	.	/
COC(=O)c1cc(NC(=O)c2ccc(C)cc2)c(=O)oc1C	.	25	.	.	.	.
CCN(CC)c1ccc(C(=O)OCC(=O)N2CCCC2)cc1	.	29	.	59	.	.
CCCCNC(=O)N(O)C1N(CCCC)C(=O)N(CC(=O)OC)C1(C)C (stereo not drawn)	.	.	.	.	.	.
COC(=O)C1=C(C)NC(C)=C(C(=O)OC)C1c1ccccc1[N+](=O)[O-]	7.92µM!	.	?	.	.[18.4 µM]	.
COc1ccc(NC(=O)/C(C#N)=C\c2ccc(Br)o2)cc1	.	22	.	.	.	.
C=CCOc1ccc(/C=N\NC(N)=S)cc1	.	.	.	.	.	.
COc1cccc(C(=O)NCC(c2ccc(N(C)C)cc2)N2CCc3ccccc32)c1 (stereo not drawn)	/	/	.	/	/	/
O=C(Nc1nc2ccccc2s1)c1cccn(Cc2ccccc2)c1=O	/	/	.	/	/	/
Cc1cccc(NC(=O)CN2C(=O)N/C(=C\c3ccc(N4CCOCC4)cc3)C2=O)c1	.	39.2	.	68.2	.	.
COc1ccc(C(=O)OCC(=O)NC2CCCC2)c(OC)c1	.	17	.	.	.	.
CC(NC(=O)c1ccc2nc(Cc3ccccc3)oc2c1)c1ccccc1 (stereo not drawn)	/	/	.	/	/	/
CC(NC(=O)COC(=O)C12CC3CC(CC(O)(C3)C1)C2)c1ccccc1 (stereo not drawn)	/	/	.	/	.	/
COc1ccc(NC(=O)CSc2nnc3n2CCCCC3)cc1S(=O)(=O)N(C)C	/	/	.	/	.	/
Oc1ccc2c3c1OC1C(O)C=CC4[C@@H](C2)NCC[C@]314 (stereo partly drawn)	/	/	.	/	/	/
CCCc1c(O)nc(SC2CC(=O)N(c3ccc(C)c(Cl)c3)C2=O)[nH]c1=O (stereo not drawn)	/	/	.	/	?	/
COc1ccc(-c2nc(N3CCN(S(=O)(=O)c4ccccc4)CC3)c3ccccc3n2)cc1	/	.	/	.	/	/
Cc1cccc(Nc2nc(-c3ccccn3)cs2)n1	.	37	.	63	?	.
CCCc1ccc(OC(=O)c2ccc(O)cc2Cl)cc1	.	39.9	.	96.1	.	.
O=C(/C=C/c1cccs1)Nc1nccs1	.	40.7	.	110.6	.	.
COc1c(C(=O)NCCSC(C)(C)C)ccc2ccccc12	.	12.7	.	38.8	.	.
C[C@H](NC(=O)N1CCc2nc(-c3ccccc3)c3c(c2C1)CO[C@@H](C)C3)c1ccccc1	.[12.9 µM]	/	/	/	/	.[11.5 µM]
CCn1c(C(=O)NCc2ccccc2C)cc2oc3ccccc3c21	/	/	.	/	/	/

Screening results as filed in PubChem.
